Holding throughout (experiment): NCI-60 one-dose screen, 48 h (100 = growth as untreated, 0 = no growth, -100 = all killed)
The test system of one assay is NCI-H226 lung. The conditions noted are these: 10 µM unless noted.
For a further assay, the system named is NCI-H460 lung. Conditions: 10 µM unless noted.
Another assay has as its system 786-0 renal. The conditions noted are these: 10 µM unless noted.
Another assay concerns MDA-MB-231 breast. Conditions: 10 µM unless noted.
The subject of another assay is SF-268 CNS. Conditions: 10 µM unless noted.
A further assay has as its system SF-539 CNS. The conditions noted are these: 10 µM unless noted.
The next assay deals with M14 melanoma. Conditions: 10 µM unless noted.
A further assay deals with HCT-15 colon. Conditions: 10 µM.
The subject of a further assay is UACC-62 melanoma. The conditions noted are these: 10 µM unless noted.
The subject of the next assay is UO-31 renal. Conditions: 10 µM unless noted.
The next assay concerns TK-10 renal. The conditions noted are these: 10 µM unless noted.
In the next assay the test system is ACHN renal. Conditions: 10 µM unless noted.
A further assay relates to HL-60(TB) leukemia. Conditions: 10 µM unless noted.
For another assay, the system named is NCI/ADR-RES ovarian. The conditions noted are these: 10 µM unless noted.
The subject of the next assay is T-47D breast. The conditions noted are these: 10 µM unless noted.
The next assay relates to MDA-MB-435 melanoma. Conditions: 10 µM unless noted.
Another assay concerns SW-620 colon. Conditions: 10 µM unless noted.
The next assay deals with MCF7 breast. Conditions: 10 µM unless noted.
The next assay deals with HCT-116 colon. The conditions noted are these: 10 µM unless noted.
For another assay, the system named is KM12 colon. Conditions: 10 µM unless noted.

Several values for one entry are separate records, joined by “and”; a condition that tells them apart may be missing. Equal entries are not always repeated. The panel holds about 83,000 compounds, 20% with a hit somewhere; the sample as a whole holds those more often.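 Cells were grown in 96-well plates and exposed to the test compound at a single concentration for 48 hours; results are reported as percent growth, with values below 10 considered active.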 A number with no mark means an inactive call. Activity calls are given as the source filed them.

Turning to `CC(=O)OC1CCC2(C)C(=CCC3C4CC(CN5CC5)C(=O)C4(C)CCC32)C1` (stereo not drawn), the growth in the assay on NCI-H226 lung is 97.7%; in the assay on NCI-H460 lung, 88.2%; in the assay with 786-0 renal, 87.9%; with MDA-MB-231 breast it was 99.6%; in the assay on SF-268 CNS, 101%; with SF-539 CNS, 98.1%. Further, the growth with M14 melanoma is 93.4%; with HCT-15 colon, 89.7%; with UACC-62 melanoma, 94.4%; in the assay on UO-31 renal it was 34.1%; with TK-10 renal, -12.1% (active); in the assay with ACHN renal it was 76.4%. The growth in the assay on HL-60(TB) leukemia was 64.2%; with NCI/ADR-RES ovarian it was 101%; in the assay with T-47D breast, -11.8% (active); in the assay with MDA-MB-435 melanoma, 90.4%; in the assay with SW-620 colon it was 65.3%; in the assay with MCF7 breast, 15.5%. Besides, the growth with HCT-116 colon is 74.4%; in the assay on KM12 colon, -3.45% (active).

For `c1ccc(CCN2CCCCC2Cc2ccccc2)cc1` (stereo not drawn), the growth in the assay with NCI-H226 lung is 102%; with NCI-H460 lung it was 116%; with 786-0 renal, 102%; in the assay on MDA-MB-231 breast, 96.4%; in the assay with SF-268 CNS, 99.4%; in the assay on SF-539 CNS it was 101%. The growth was 94.7% with M14 melanoma; 104% in the assay with HCT-15 colon; 92.4% in the assay on UACC-62 melanoma; 74.7% in the assay on UO-31 renal; 96.6% in the assay with TK-10 renal; 94.6% in the assay on ACHN renal. For the same compound, the growth is 80.3% in the assay on HL-60(TB) leukemia; 87.8% in the assay with NCI/ADR-RES ovarian; 86.2% in the assay with T-47D breast; 118% in the assay on MDA-MB-435 melanoma; 107% in the assay on SW-620 colon; 96.1% in the assay with MCF7 breast. The values for the growth in the assay with HCT-116 colon and with KM12 colon were 78.1% and 103%, respectively.

Turning to `C[CH2][Pb]([CH2]C)([CH2]C)[O]C(=O)COC`, the growth with NCI-H226 lung was 6.09% (active); with NCI-H460 lung, 3.94% (active); in the assay with 786-0 renal, -46.4% (active); with MDA-MB-231 breast it was 8.7% (active); with SF-268 CNS, -14.8% (active); in the assay on SF-539 CNS it was -41.8% (active). The growth with M14 melanoma was 9.74% (active); with HCT-15 colon, 8.99% (active); with UACC-62 melanoma, 19.3%; in the assay on UO-31 renal, -9.22% (active); with ACHN renal, 12.7%; in the assay with HL-60(TB) leukemia it was -50% (active). Moreover, the growth with NCI/ADR-RES ovarian is 4.13% (active); in the assay with T-47D breast it was 17.2%; in the assay with MDA-MB-435 melanoma it was -12.3% (active); with SW-620 colon, -28.3% (active); in the assay with MCF7 breast, 0.034% (active); in the assay on HCT-116 colon, -29.7% (active). In the assay on KM12 colon, the growth is 5.08% (active).

Take `Cc1ccc(-c2nc(/C=C3/C(=O)Nc4ccc(F)cc43)c3ccccn23)cc1`: the growth in the assay on HL-60(TB) leukemia was 110%.

Take `CCCCCCCCn1ccc2cc(NC(=O)Cn3cc(CN4CCOCC4)nn3)ccc21`: the growth in the assay with HL-60(TB) leukemia is 97.4%.

On to `CC12CC3OC(=O)C1COC14OC5(C2C1=O)C(O)(CCC1C4CC2OC24CC=CC(=O)C14C)C(=O)OC35C` (stereo not drawn), for which the growth is -79.6% [100 µM] (active) and -94.2% [100 µM] (active) in the assay with UACC-62 melanoma; 4.16% [100 µM] (active) and -100% [100 µM] (active) in the assay with TK-10 renal.

Consider `CC(=O)O[C@H]1C[C@H](O[C@H]2[C@@H](O)C[C@H](O[C@H]3[C@@H](O)C[C@H](O[C@H]4CC[C@@]5(C)C(CCC6C5C[C@@H](O)[C@]5(C)[C@@H](C7=CC(=O)OC7)CC[C@]65O)C4)O[C@@H]3C)O[C@@H]2C)O[C@H](C)[C@H]1O[C@@H]1O[C@H](CO)[C@@H](O)[C@H](O)[C@H]1O` (stereo partly drawn), for which the growth is -98.6% (active) with NCI-H226 lung; -88.3% (active) with NCI-H460 lung; -91.2% (active) in the assay with 786-0 renal; -46.2% (active) in the assay with MDA-MB-231 breast; -100% (active) with SF-268 CNS; -88% (active) in the assay with SF-539 CNS. Further, the growth was -77% (active) with M14 melanoma; -79.1% (active) with HCT-15 colon; -94.3% (active) in the assay with UACC-62 melanoma; -80.1% (active) with UO-31 renal; -91% (active) in the assay with TK-10 renal; -59.1% (active) with ACHN renal. The growth was -46.4% (active) with HL-60(TB) leukemia; -69.5% (active) in the assay with NCI/ADR-RES ovarian; -19% (active) in the assay with T-47D breast; -97.9% (active) in the assay with MDA-MB-435 melanoma; -90.5% (active) in the assay with SW-620 colon; -53% (active) in the assay with MCF7 breast. In addition, the growth was -90.5% (active) in the assay with HCT-116 colon and -100% (active) in the assay on KM12 colon.

Consider `Cc1nnc([S-])s1.[Au+].c1ccc([PH+](c2ccccc2)c2ccccc2)cc1`, for which the growth with NCI-H460 lung is 57.3%; in the assay with 786-0 renal, -29.7% (active); in the assay with MDA-MB-231 breast it was 4.44% (active); in the assay on SF-268 CNS, 7.17% (active); with SF-539 CNS, -22.9% (active); with M14 melanoma, -2.48% (active). The growth with HCT-15 colon was -76% (active); with UACC-62 melanoma it was -31% (active); with UO-31 renal, -3.87% (active); in the assay with TK-10 renal, -61.5% (active); in the assay on ACHN renal, -89.4% (active); in the assay on HL-60(TB) leukemia, -15.2% (active). Moreover, the growth with NCI/ADR-RES ovarian is 63.4%; in the assay with T-47D breast it was -40.2% (active); in the assay with MDA-MB-435 melanoma, 5.65% (active); in the assay on SW-620 colon it was -70.6% (active); in the assay on MCF7 breast, -64.1% (active); in the assay on HCT-116 colon, -60.1% (active). Besides, the growth with KM12 colon was 49.1%.

Turning to `CN1C(=O)C(CCC(=O)O)N=C(c2cccc(O)c2)c2ccccc21` (stereo not drawn), the results for the growth in the assay on UACC-62 melanoma, with TK-10 renal and in the assay with MCF7 breast were 82% [30 µM], 113% [30 µM] and 89% [30 µM], respectively.

As to `C[C@@H]1O[C@@H](O[C@H]2CC[C@@]3(C)[C@H](CCC4[C@@H]3C(O)C[C@]3(C)[C@@H](c5ccc(=O)oc5)CC[C@]43O)C2)[C@H](O)[C@H](O)[C@H]1O` (stereo partly drawn), the growth is -84.2% (active) with NCI-H226 lung; -80.7% (active) in the assay with NCI-H460 lung; -94.1% (active) in the assay on 786-0 renal; -63.7% (active) with MDA-MB-231 breast; -63.1% (active) with SF-268 CNS; -70.7% (active) in the assay on M14 melanoma. For the same compound, the growth is -74.5% (active) in the assay on HCT-15 colon; -89.6% (active) in the assay with UACC-62 melanoma; -97.3% (active) with UO-31 renal; -97% (active) in the assay on TK-10 renal; -81.7% (active) in the assay with ACHN renal; -66.8% (active) with NCI/ADR-RES ovarian. Further, the growth in the assay on T-47D breast is -55.6% (active); in the assay with MDA-MB-435 melanoma, -76.2% (active); in the assay on SW-620 colon it was -79% (active); in the assay on MCF7 breast, -59.4% (active); in the assay on HCT-116 colon it was -79.9% (active); in the assay with KM12 colon it was -94.2% (active).

The record behind these values is PubChem BioAssay (NCI).
